“And” between values parts separate entries of the source, which are not always exact repeats. Equal values may be shown once. Results filed as inconclusive are left out. The source made the active and inactive calls. Unless noted, calls come from the whole dose curve; as a rule, active = well fitted curve in the direction sought with a large enough effect; inconclusive = small, poorly fitted or top-dose-only effect, or another doubt; inactive = no such curve, though single readings can be large; an effect the other way counts as inactive or inconclusive.
How the values were obtained:
[1] = Cell Viability - NIH 3T3 (AID 541); details: NIH 3T3 cell viability, qHTS; activity change, negative = cytotoxicity: at 92.2 µM (top of the series);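 note: cells exposed to compound for 40 hours; plate controls were DMSO alone for no effect and tamoxifen positive control for full effect; nearly all actives have a fitted effect of over 25% in size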
Summary of the method: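 Intracellular ATP (CellTiter-Glo luminescence, 20 min at room temperature) measured after 40 hr compound exposure at 37 °C of 1000 NIH 3T3 mouse fibroblasts/well in complete medium; AC50 derived by Hill-equation modelling of qHTS concentration-response curves.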

[2] = Cell Viability - SH-SY5Y (AID 544); details: SH-SY5Y neuroblastoma cell viability; viability change, negative = cytotoxic: at 92.2 µM (top of the series);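 note: cells exposed to compound for 40 hours; nearly all actives have a fitted effect of over 55% in size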
Summary of the method: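 Cytotoxicity measured via ATP-dependent luciferase luminescence (CellTiter-Glo) following 40 h, 37 °C exposure of 1500 SH-SY5Y cells per well. Concentration-response data were fitted with the standard Hill equation to give AC50.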

[3] = Cellular Toxicity (caspase-3) HUV-EC-C (AID 656)
Summary of the method: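 HUV-EC-C endothelial cells, 1000/well, were pre-incubated 5 hr at 37°C, then exposed to compounds for 16 hr at 37°C. Caspase-Glo 3/7 luminescence was read after 20 min at room temperature. AC50 came from Hill fits, normalized to DMSO and 100 uM tamoxifen.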

[4] = Cellular Toxicity (caspase-3) SHSY5Y (AID 657)
Summary of the method: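 SH-SY5Y human neuroblastoma cells (1500/well) were treated with compounds for 16 h at 37 °C, then Caspase-Glo 3/7 luminescence was read after 1 h at room temperature. Data normalized to DMSO and 10 uM staurosporine; AC50 from Hill fits.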

[5] = Cellular Toxicity (caspase-3) BJ (AID 658);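 note: 0% = DMSO basal and 100% = 10 µM staurosporine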
Summary of the method: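 qHTS, BJ fibroblasts, 1000 cells/well; 5 hr preincubation, 16 hr compound, 37 °C; Caspase-Glo 3/7 reagent, 1 hr RT; luminescence. DMSO = 0%, 10 uM staurosporine = 100%. Hill-equation AC50.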

[6] = Cellular Toxicity (caspase-3) Mesangial (AID 660);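 note: combined caspase 3 and 7 activity read by Caspase-Glo luminescence; cells exposed to compound for 16 h before the caspase read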
Summary of the method: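 Caspase 3/7 activation measured by Caspase-Glo 3/7 luminescence (20 min, room temperature) following 16 h exposure of mesangial cells (1000/well); AC50 from Hill-equation fit, normalized to DMSO and 100 uM tamoxifen.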

[7] = Cellular Toxicity (caspase-3) H-4-II-E (AID 663); details: Potency: caspase-3 activation;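 note: cells exposed to compound for 16 hr before readout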
Summary of the method: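 H-4-II-E rat hepatoma, 1500 cells/well, 5 hr settle at 37 °C; compound 16 hr, 37 °C, complete medium; Caspase-Glo 3/7, 20 min RT; luminescence. DMSO = 0%, 100 uM tamoxifen = 100%; Hill-equation AC50.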

[8] = Cellular Toxicity (caspase-3) Hek293 (AID 664); details: HEK293 caspase-3 activation, DMSO = 0%, 100 µM tamoxifen = 100%; at 92.2 µM (top of the series);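 note: cells exposed to compound for 16 h at 37 °C before readout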
Summary of the method: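 Concentration-response qHTS: caspase 3/7 activation measured by luminescent aminoluciferin substrate cleavage after 16 h compound exposure of Hek 293 cells. AC50 from Hill equation, with DMSO as basal and 100 uM tamoxifen as 100%.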

[9] = Cellular Toxicity (caspase-3) NIH 3T3 (AID 666);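 note: caspase signal read after 16 h compound exposure; 0% = DMSO basal and 100% = 100 µM tamoxifen stimulation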
Summary of the method: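 Caspase-Glo 3/7 luminescence reported caspase activation in 1000 NIH 3T3 cells/well after 16 h compound exposure at 37 C. DMSO set basal and 100 uM tamoxifen set 100% stimulation; concentration-response modeled with the Hill equation for AC50.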

[10] = Cell Viability - LYMP2-019 (AID 973);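 note: 0% = DMSO alone and full effect = 92 µM tetraoctylammonium bromide; nearly all actives have a fitted effect of over 55% in size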
Summary of the method: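 AC50 values come from Hill-equation fits of luminescent intracellular ATP (CellTiter-Glo, 30 min, room temperature) following 24 h compound exposure at 37 C. Cells: LYMP2-019 lymphoblastoid line, 2500 per well, in complete culture medium.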

[11] = Cell Viability - LYMP2-023 (AID 975);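 note: cellular ATP measured by luciferase luminescence as viability proxy; plate controls were DMSO only for no effect and 92 µM tetraoctylammonium bromide control for full effect; nearly all actives have a fitted effect of over 55% in size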
Summary of the method: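 Intracellular ATP, read by CellTiter-Glo luminescence, reports viability after 24 hr compound exposure at 37 C. 2500 lymphoblastoid cells/well (LYMP2-023) seeded 5 hr beforehand; Hill fits give AC50; positive control tetraoctylammonium bromide.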

[12] = Cell Viability - LYMP2-022 (AID 987);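 note: 0% = DMSO alone and full effect = tetraoctylammonium bromide at 92 µM; nearly all actives have a fitted effect of over 55% in size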
Summary of the method: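 Cytotoxicity read as decreased cellular ATP (CellTiter-Glo luminescence, 30 min room temperature) after 24 hours compound exposure of 2500 lymphoblastoid LYMP2-022 cells/well at 37 C. Concentration-response data fitted with standard Hill equation for AC50.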

[13] = Cell Viability - LYMP1-002 - Assay at 24 hr (AID 993); note: % is set by controls: 0 for no effect and ±100 for the full control effect
Summary of the method: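 qHTS cytotoxicity at 24 h: CellTiter-Glo ATP luminescence in lymphoblastoid line LYMP1-002 incubated with compound at 37 °C. Concentration-response modeled with the Hill equation for AC50; tetraoctylammonium bromide served as positive control.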

[14] = Cell Viability - LYMP1-002 - Assay at 40 hr (AID 994);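 note: 0% = DMSO only and full inhibition = 92 µM tetraoctylammonium bromide; nearly all actives have a fitted effect of over 60% in size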
Summary of the method: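 Cytotoxicity was read as loss of cellular ATP (CellTiter-Glo luminescence) after 40 hr compound exposure at 37 C of 2500 LYMP1-002 lymphoblastoid cells per well. Concentration-response data were fitted with the standard Hill equation to give AC50.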

[15] = target: Thyroid hormone receptor beta (Homo sapiens) (UniProt P10828); assay: qHTS assay for small molecule antagonists of thyroid hormone receptor beta signaling (AID 588547; active = well fitted inhibition curve with a large enough effect in the signal ratio, with a control signal flat, not every such curve was filed as active; the % refers to the signal ratio;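 note: cells stimulated with 0.4 nM T3 agonist during compound exposure; % is set by controls: 0 for no effect and ±100 for the full control effect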); details: TR-UAS-bla HEK293, beta-lactamase ratio, antagonist mode, 18 h
Summary of the method: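 TR-UAS-bla GripTite HEK293 cells in 2% charcoal/dextran FBS medium; compounds 0.59 nM to 92 uM with T3 at 0.4nM final, 18 h at 37 C. Beta-lactamase read by CCF4 fluorescence (460/530 nm); Hill fits gave IC50 and efficacy.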

[16] = qHTS assay for small molecule activators of the p53 signaling pathway (AID 651743; active = well fitted activation curve with a large enough effect in the signal ratio, not every such curve was filed as active; the % refers to the signal ratio; note: % of control where 0% means no effect); details: HCT-116 p53RE-bla, beta-lactamase FRET ratio, 16 h; activation: hits give high values
Summary of the method: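 Following 16 hours of compound exposure at 37 C, HCT-116 cells bearing the p53RE-bla reporter were loaded with LiveBLAzer B/G FRET substrate for 2 hours at room temperature and fluorescence intensity was recorded.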

[17] = qHTS assay for small molecule disruptors of the mitochondrial membrane potential - 1 hr assay (AID 651754; calls by dose curve; note: nearly all actives have a fitted effect of over 35% in size; note: potency is the fitted concentration of half-maximal effect)
Summary of the method: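 Mitochondrial potential in living HepG2 cells after 1 hr compound treatment at 37C was read with Mito-MPS dye added for a further 30 min. Red aggregate and green monomer fluorescence were measured; loss of potential leaves dye as cytoplasmic monomers.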

[18] = qHTS assay for small molecule disruptors of the mitochondrial membrane potential - 5 hr assay (AID 651755; calls by dose curve; note: nearly all actives have a fitted effect of over 40% in size; note: potency is the fitted concentration of half-maximal effect)
Summary of the method: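 Read-out: ratiometric Mito-MPS fluorescence, green monomer (ex 490/em 535) vs red mitochondrial aggregate (ex 540/em 590). HepG2 cells treated 5 hr at 37C before 30 min dye loading.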

[19] = target: Peroxisome proliferator-activated receptor alpha (Homo sapiens) (UniProt Q07869); assay: qHTS assay for small molecule agonists of the peroxisome proliferator-activated receptor alpha (PPARalpha) signaling pathway (AID 651778); details: PathHunter PPARalpha complementation, chemiluminescence, 6 h; hits give high values; note: % of control where 0% means no effect
Summary of the method: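 Enzyme-fragment complementation assay in which ligand-bound PPARalpha translocates and forms an active enzyme that generates chemiluminescence. Cells were plated overnight, exposed to compound for 6 hr at 37 C, and then given detection reagent for 60 min at room temperature.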

[20] = Cell Viability - Mesenchymal (AID 546);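 note: cells exposed to compound for 40 hours before reading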
Summary of the method: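 Human renal mesenchymal cells (glomerulus-derived), 1000 cells/well, 5 hr 37 °C pre-incubation; compound 40 hr, 37 °C; CellTiter-Glo, 20 min RT; luminescence; AC50 via Hill equation.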

Peroxisome proliferator-activated receptor alpha (Homo sapiens), sequence (Q07869 whole entry, looked up, the tested form may be a part): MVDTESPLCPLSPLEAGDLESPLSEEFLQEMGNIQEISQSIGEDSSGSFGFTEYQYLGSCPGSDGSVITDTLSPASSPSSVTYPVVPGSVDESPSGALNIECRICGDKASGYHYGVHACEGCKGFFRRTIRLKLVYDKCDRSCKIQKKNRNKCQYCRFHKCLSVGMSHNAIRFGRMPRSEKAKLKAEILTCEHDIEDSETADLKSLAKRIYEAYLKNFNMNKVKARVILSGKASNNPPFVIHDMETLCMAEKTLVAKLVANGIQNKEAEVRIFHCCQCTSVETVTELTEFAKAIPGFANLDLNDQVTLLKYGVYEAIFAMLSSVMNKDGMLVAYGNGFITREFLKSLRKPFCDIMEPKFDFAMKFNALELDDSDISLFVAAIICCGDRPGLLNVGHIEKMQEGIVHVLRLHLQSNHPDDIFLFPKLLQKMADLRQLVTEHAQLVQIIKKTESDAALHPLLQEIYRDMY
Thyroid hormone receptor beta (Homo sapiens), sequence (P10828 whole entry, looked up): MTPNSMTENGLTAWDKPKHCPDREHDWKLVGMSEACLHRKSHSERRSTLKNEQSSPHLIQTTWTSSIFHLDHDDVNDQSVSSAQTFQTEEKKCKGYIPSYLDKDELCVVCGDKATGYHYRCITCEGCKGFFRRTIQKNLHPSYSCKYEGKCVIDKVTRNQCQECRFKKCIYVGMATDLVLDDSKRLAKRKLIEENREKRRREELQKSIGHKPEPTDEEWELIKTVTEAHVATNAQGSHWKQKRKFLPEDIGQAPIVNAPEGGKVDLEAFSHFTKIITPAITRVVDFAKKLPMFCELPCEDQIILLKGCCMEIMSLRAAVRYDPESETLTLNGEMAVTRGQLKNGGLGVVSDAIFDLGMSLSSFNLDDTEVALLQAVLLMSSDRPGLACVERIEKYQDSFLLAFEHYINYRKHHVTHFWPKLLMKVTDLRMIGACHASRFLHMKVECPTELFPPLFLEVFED

CN=C=O
inactive: Potency [1] | Potency [2] | outcome [3] | outcome [4] | outcome [5] | outcome [6] | Potency [7] | caspase-3 activation [8] 1.04% | Potency [9] | Potency [10] | Potency [11] | Potency [12] | Potency [13] | Potency [14] | activity change % (negative = inhibition) [15] -7.41% | activation [16] -2.98% | Potency [17] | Potency [18] | max response [19] 1.15%

CCCCC(=O)Cl
inactive: Potency [1] | Potency [2] | Potency [20] | outcome [3] | outcome [4] | outcome [5] | outcome [6] | Potency [7] | caspase-3 activation [8] -0.249% | Potency [11] | Potency [12] | Potency [14] | activation [16] 1.32% | Potency [17] | Potency [18] | max response [19] -8.92%

Nc1ccc(Oc2ccc(N)cc2)cc1
inactive: Potency [2] | Potency [20] | outcome [3] | outcome [4] | outcome [5] | outcome [6] | Potency [7] | Potency [9] | Potency [10] | Potency [11] | Potency [12] | Potency [14] | activation [16] -4.54% and -10.7% | Potency [17] | Potency [18] | max response [19] -1.7% and -2.66%

CCCCCc1cc(O)cc(O)c1
inactive: Potency [1] | Potency [2] | Potency [20] | outcome [3] | outcome [4] | outcome [5] | Potency [7] | caspase-3 activation [8] 1.25% | Potency [10] | Potency [11] | Potency [12] | Potency [13] | activity change % (negative = inhibition) [15] -2.41% | activation [16] -2.37% | max response [19] -5.69%
active: Potency [17] 37.6 µM | Potency [18] 37.6 µM

CC(C)CC(C)N (stereo not given)
inactive: Potency [1] | Potency [2] | outcome [3] | outcome [4] | outcome [5] | outcome [6] | Potency [7] | caspase-3 activation [8] 1.99% | Potency [9] | Potency [10] | Potency [11] | Potency [12] | Potency [13] | activity change % (negative = inhibition) [15] 11.1% | activation [16] -1.88% | Potency [17] | Potency [18] | max response [19] 1.79%

FC(Cl)(Cl)Cl
inactive: Potency [1] | Potency [2] | Potency [20] | outcome [3] | outcome [4] | outcome [6] | Potency [7] | caspase-3 activation [8] -1.27% | Potency [10] | Potency [11] | Potency [12] | Potency [13] | Potency [14] | activity change % (negative = inhibition) [15] -7.45% | activation [16] -3.53% | Potency [17] | Potency [18]

N#CC(O)c1ccccc1 (stereo not given)
inactive: Potency [1] | Potency [2] | Potency [20] | outcome [3] | outcome [4] | outcome [5] | outcome [6] | Potency [7] | caspase-3 activation [8] 0.0339% | Potency [9] | Potency [10] | Potency [12] | Potency [13] | Potency [14] | activity change % (negative = inhibition) [15] 8.13% | Potency [18] | max response [19] 12.9%

CN(C)C(=O)Nc1cccc(C(F)(F)F)c1
inactive: Potency [1] | Potency [2] | outcome [4] | outcome [5] | outcome [6] | caspase-3 activation [8] 0.171% | Potency [9] | Potency [10] | Potency [11] | Potency [12] | Potency [13] | Potency [14] | activity change % (negative = inhibition) [15] -7.4% and -5.84% | activation [16] 0.966% and 0.726% | Potency [17] | Potency [18] | max response [19] -1.29% and 0.409%

OCCOCCO
inactive: Potency [1] | Potency [2] | Potency [20] | outcome [3] | outcome [4] | outcome [5] | outcome [6] | Potency [7] | caspase-3 activation [8] 3.16% | Potency [9] | Potency [11] | Potency [12] | Potency [13] | Potency [14] | activity change % (negative = inhibition) [15] -14.9% | Potency [17] | Potency [18]

C=C(Cl)CCl
inactive: Potency [1] | Potency [2] | Potency [20] | outcome [3] | outcome [4] | outcome [5] | outcome [6] | Potency [7] | caspase-3 activation [8] 0.722% | Potency [9] | Potency [10] | Potency [12] | Potency [13] | Potency [14] | activity change % (negative = inhibition) [15] 0.727% | activation [16] -0.495% | Potency [17] | Potency [18] | max response [19] -4.17%

CCBr
inactive: Potency [1] | Potency [2] | Potency [20] | outcome [3] | outcome [4] | outcome [5] | outcome [6] | caspase-3 activation [8] 2.63% | Potency [10] | Potency [11] | Potency [12] | Potency [13] | Potency [14] | activity change % (negative = inhibition) [15] -4.65% | activation [16] 1.32% | Potency [17] | Potency [18]

Nc1ccc(Cc2ccc(N)cc2)cc1
inactive: Potency [1] | Potency [2] | Potency [20] | outcome [3] | outcome [4] | outcome [5] | outcome [6] | caspase-3 activation [8] 0.697% | Potency [9] | Potency [10] | Potency [11] | Potency [13] | Potency [14] | activity change % (negative = inhibition) [15] 11% and -9.43% | activation [16] -1.69% and -2.54% | Potency [17] | Potency [18] | max response [19] -4.91% and -1.61%

O=[N+]([O-])c1ccc(Cl)cc1
inactive: Potency [1] | Potency [2] | Potency [20] | outcome [3] | outcome [4] | outcome [6] | Potency [7] | caspase-3 activation [8] -0.181% | Potency [10] | Potency [12] | Potency [13] | Potency [14] | activity change % (negative = inhibition) [15] 3.07% and -2.63% | activation [16] 0.333% and 2.39% | Potency [17] | Potency [18] | max response [19] -4.31% and 0.471%

Source: PubChem BioAssay (NCATS)
